These results are taken from PubChem BioAssay (NCATS).

Structures are written as SMILES. Where “and” joins values, the source holds several entries; their conditions need not be identical. Equal values may be shown once. Inconclusive results are not listed. Calls of active or inactive are those of the source. Unless noted, calls come from the whole dose curve.

Experiment [1] in a line: Cytotoxicity counterscreen for inhibitors of SARS-CoV-2 cell entry (AID 1645845). Note: nearly all actives have a fitted effect of over 50% in size. Conditions: cell viability (SARS-CoV-2 entry assay cells); series mostly up to 57.1 µM. In outline: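 Counterscreen run in the same HEK293-ACE2 line as the pseudotyped-particle entry assay, without particles. Viability after 48 h at 37 C was read as ATP luminescence, scaled between cell-containing and cell-free wells.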

The nature of experiment [2]: Primary qHTS to identify inhibitors of SARS-CoV-2 cell entry (AID 1645846). Note: nearly all actives have a fitted effect of over 45% in size. Note: potency is the fitted concentration of half-maximal effect. Conditions: SARS-CoV-2 pseudovirus cell entry assay, luminescence; activity change, negative = inhibition: at 57.1 µM (top of the series) unless noted; series mostly up to 57.1 µM. In outline:
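Using luciferase-reporting pseudoviruses carrying Wuhan-Hu-1 spike, the screen tracks entry into stably ACE2-expressing cells over 48 hr. Activity is expressed relative to spike particles versus particles lacking any fusion protein.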
Background: qHTS replaces the single test concentration by a dilution series.

A short description of experiment [3]: VSVG counterscreen qHTS to identify inhibitors of SARS-CoV-2 cell entry (AID 1645847). For activity change, negative = inhibition: % is set by controls: 0 for no effect and ±100 for the full control effect. Note: nearly all actives have a fitted effect of over 65% in size. Note: potency is the fitted concentration of half-maximal effect. Particulars: VSV-G pseudotyped particle entry, luciferase; series mostly up to 57.2 µM. The method in brief: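 Entry of VSV-G pseudotyped particles into human ACE2-expressing HEK293 cells was measured by luciferase luminescence 48 h after infection, with compound added 1 h beforehand.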
For orientation: The purpose of a counterscreen is to sort out artefacts and off-target activity.

Experiment [4] in a line: Primary qHTS for inhibitors of nuclear receptor binding SET domain protein 2 (NSD2) in an isogenic RCH-ACV NSD2 p.E1099K mutant (9B) (AID 1645876; active = well fitted curve in the direction sought with a large enough effect; an effect the other way counts as inactive or inconclusive; note: nearly all actives have a fitted effect of over 70% in size). Conditions: RCH-ACV NSD2 E1099K (9B) viability, CellTiter-Glo, 72 h; series mostly up to 44.9 µM.
Experiment [5] in a line: Primary qHTS for inhibitors of nuclear receptor binding SET domain protein 2 (NSD2) in an RCH-ACV wild type WT cells (2C) (AID 1645877; active = well fitted curve in the direction sought with a large enough effect; an effect the other way counts as inactive or inconclusive; note: nearly all actives have a fitted effect of over 70% in size). Particulars: RCH-ACV (leukaemia line) NSD2 WT (2C) viability, CellTiter-Glo, 72 h; series mostly up to 44.9 µM.

`Cc1cc(C)c(/C=C2\C(=O)Nc3ccccc32)[nH]1`: the Potency entry in experiment [1] is “inactive”. In addition, in experiment [2], the activity change, negative = inhibition is -6.25%.

As to `CN1CCN(c2c(F)cc3c(=O)c(C(=O)O)cn(CCF)c3c2F)CC1`, the Potency result in experiment [1] was “inactive”. Moreover, the activity change, negative = inhibition in experiment [2] came to 2.09%. As to `CC(=O)OCC(=O)[C@@]1(O)CC[C@H]2[C@@H]3CCC4=CC(=O)C=C[C@]4(C)[C@H]3[C@@H](O)C[C@@]21C`, the Potency entry in experiment [1] and in experiment [2] was “inactive” in each case. Take `CC[N+](CC)(CC(=O)Nc1c(C)cccc1C)Cc1ccccc1`: the Potency entry in experiment [1] and in experiment [2] was “inactive” in each case. With `CC1(C)OC[C@@H](COC(=O)CCc2ccc(OC[C@@H](O)CNCCNC(=O)N3CCOCC3)cc2)O1`, the Potency entry in experiment [1] is “inactive”. Also, the activity change, negative = inhibition in experiment [2] was -4.74%. On the same counts, the results for `C[C@@H](O)[C@H](N)C(=O)O` are “inactive” and 0.235% [at 27.1 µM]. For `CC1(C)O[C@@H]2C[C@H]3[C@@H]4CCC5=CC(=O)CC[C@]5(C)[C@@]4(F)[C@@H](O)C[C@]3(C)[C@]2(C(=O)CCl)O1`, the Potency entry in experiment [1] and in experiment [2] was “inactive” in each case. As to `Cc1[nH]c(C)c(Cl)c(=O)c1Cl`, the Potency entry in experiment [1] and in experiment [2] was “inactive” in each case. For `CC(C)N=C(N)/N=C(\N)Nc1ccc(Cl)cc1`, the Potency result in experiment [1] and in experiment [2] was “inactive” throughout. `CC1(C)[C@@H](OC(=O)CCC(=O)O)CC[C@]2(C)[C@H]3C(=O)C=C4[C@@H]5C[C@@](C)(C(=O)O)CC[C@]5(C)CC[C@@]4(C)[C@]3(C)CC[C@@H]12`: the Potency entry in experiment [1] and in experiment [2] was “inactive” each time.

In the case of `O=C1CC2(CCCC2)CC(=O)N1CCCCN1CCN(c2ncccn2)CC1`, the Potency result in experiment [1] is “inactive”. Moreover, the activity change, negative = inhibition in experiment [2] came to 0.863%.

With `CC(CNC1CCCCC1)OC(=O)c1ccccc1` (stereo unspecified), the Potency result in experiment [1] and in experiment [2] was “inactive” in each case. On to `COc1cc(OC)cc(OC)c1`, for which the Potency result in experiment [1] and in experiment [2] was “inactive” throughout.

For the compound `CCOC(=O)n1ccn(C)c1=S`, the Potency entry in experiment [1] and in experiment [2] was “inactive” each time. `CC1(C)O[C@@H]2C[C@H]3[C@@H]4C[C@H](F)C5=CC(=O)CC[C@]5(C)[C@H]4[C@@H](O)C[C@]3(C)[C@]2(C(=O)CO)O1`: the Potency entry in experiment [1] and in experiment [2] was “inactive” in each case. Consider `CC(=O)[C@@]1(O)CC[C@H]2[C@@H]3C[C@H](C)C4=CC(=O)CC[C@]4(C)[C@H]3CC[C@@]21C`, for which the Potency entry in experiment [1] and in experiment [2] was “inactive” throughout. As to `CCOC(=O)c1ccc(OC(=O)CCCCCN=C(N)N)cc1`, the Potency result in experiment [1] and in experiment [2] was “inactive” throughout. For the compound `COC(=O)C1=C(C)NC(C)=C(C(=O)OC)C1c1ccccc1[N+](=O)[O-]`, the Potency entry in experiment [1] was “inactive”. In addition, the activity change, negative = inhibition in experiment [2] was -30.6%. In the case of `O=C(O)CCNC(=O)c1ccccc1`, the Potency result in experiment [1] and in experiment [2] was “inactive” throughout. Regarding `CCOc1ccccc1C(N)=O`, the Potency result in experiment [1] and in experiment [2] was “inactive” throughout.

Take `CN1C(=O)CC(c2ccccc2)C1=O` (stereo unspecified): the Potency result in experiment [1] was “inactive”. For the same compound, the activity change, negative = inhibition in experiment [2] is -27.2%. Consider `Cn1cnc2c1c(=O)[nH]c(=O)n2C`, for which the Potency entry in experiment [1] and in experiment [2] was “inactive” in each case. `NCCc1ccc(O)c(O)c1`: the Potency entry in experiment [1] is “inactive”. Also, the activity change, negative = inhibition in experiment [2] is -18% and -6.68%. On to `CCCCCCc1ccc(O)cc1O`, for which, in experiment [1], the Potency result is “inactive”. The activity change, negative = inhibition in experiment [2] is -11.8%.

In the case of `C=CC[N+]1([C@H]2C[C@H]3[C@@H]4CC[C@H]5C[C@H](OC(C)=O)[C@@H](N6CCCCC6)C[C@]5(C)[C@H]4CC[C@]3(C)[C@H]2OC(=O)CC)CCCCC1`, the Potency result in experiment [1] and in experiment [2] was “inactive” each time. On to `CN(C)[C@@H](CCOc1cccc2ccccc12)c1ccccc1`, for which, in experiment [1], the Potency entry is “inactive”. Also, the Potency in experiment [2] was 10 µM (active). For `CCOc1ccc(C(=O)OCCN(CC)CC)cc1`, the Potency result in experiment [1] was “inactive”. In addition, in experiment [2], the activity change, negative = inhibition is -1.6%.

Turning to `OCCN1CCN(CCCN2c3ccccc3C=Cc3ccccc32)CC1`, the Potency result in experiment [1] was “inactive”. In addition, in experiment [2], the activity change, negative = inhibition was -17.2%. Take `CCCCC(=O)O[C@]1(C(=O)CO)CC[C@H]2[C@@H]3CCC4=CC(=O)CC[C@]4(C)[C@H]3[C@@H](O)C[C@@]21C`: the Potency result in experiment [1] and in experiment [2] was “inactive” in each case. For `Cc1ccc(/C=N/n2c(-c3ccccc3)csc2=S)cc1`, the Potency result in experiment [1] is “inactive”. Further, in experiment [2], the activity change, negative = inhibition is -8.63%. For `CCOC(=O)C(C)(C)Oc1ccc(Cl)cc1`, the Potency result in experiment [1] was “inactive”. Besides, in experiment [2], the Potency result was “inactive” and the activity change, negative = inhibition is -63%. Besides, the Potency in experiment [3] is 12.1 µM (active).

Take `C1CCN2C[C@@H]3C[C@@H](CN4CCCC[C@@H]34)[C@H]2C1`: the activity change, negative = inhibition in experiment [2] was -16.5%. With `COC(=O)Nc1nc2ccc(S(=O)c3ccccc3)cc2[nH]1` (stereo unspecified), in experiment [1], the Potency entry was “inactive”. Besides, the Potency in experiment [3] was 24.1 µM (active). Regarding `COP(=O)(OC)C(O)C(Cl)(Cl)Cl` (stereo unspecified), the Potency result in experiment [1], in experiment [4] and in experiment [5] was “inactive” each time. Besides, the activity change, negative = inhibition in experiment [2] is -13.6%.

Regarding `Oc1c(Cl)cc(Cl)c(Cl)c1Cc1c(O)c(Cl)cc(Cl)c1Cl`, the Potency in experiment [2] was 3.16 µM (active). In the case of `CC(C)[N+](C)(CCC(C(N)=O)(c1ccccc1)c1ccccc1)C(C)C`, the Potency entry in experiment [1] and in experiment [4] was “inactive” throughout. Besides, the activity change, negative = inhibition in experiment [2] is -0.507%. Take `CCCCCN=C(N)N/N=C/c1c[nH]c2ccc(OC)cc12`: the Potency in experiment [2] is 22.4 µM (active). Turning to `CCCCCCCCCCCCCCCCC(C(=O)O)C(O)(CC(=O)O)C(=O)O` (stereo unspecified), the Potency result in experiment [1] and in experiment [3] was “inactive” in each case.

With `CCOc1ccc2nc(S(N)(=O)=O)sc2c1`, in experiment [2], the Potency result was “inactive”. The same measure, in the same setting: the value for `CN1CCN(c2cc3c(cc2F)c(=O)c(C(=O)O)cn3-c2ccc(F)cc2)CC1` was “inactive”; that for `Nc1ccc2cc3ccc(N)cc3nc2c1` was 7.94 µM (active).
